Each structure is given as a SMILES string. Inconclusive results are not listed. The source made the active and inactive calls. Unless noted, calls come from the whole dose curve; as a rule, active = well fitted curve in the direction sought with a large enough effect; inconclusive = small, poorly fitted or top-dose-only effect, or another doubt; inactive = no such curve, though single readings can be large; an effect the other way counts as inactive or inconclusive. Bounds are passed on as bounds.

The values that follow come from PubChem BioAssay (NCATS).

In test [1] the target is Lysosomal acid glucosylceramidase (Homo sapiens) (UniProt P04062). The test can be described thus: Glucocerebrosidase-p2 (AID 348; in the data active = potency below about 10 µM; note: potency is the fitted concentration of half-maximal effect). As to conditions: purified GBA, blue fluorogenic substrate, 40 min. The method in brief:
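Normal human glucocerebrosidase (0.2 nM) with blue fluorogenic substrate (80 uM final) in citrate/phosphate pH 5.9 with 10mM sodium taurocholate, 0.01% tween-20; 40 min RT, NaOH/glycine stop; fluorescence Ex 365/Em 440; AC50 from a titration from 0.6 nM upwards.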

Test [2] is described as follows: NFAT Signaling Pathway (AID 444; active = well fitted curve in either direction with a large enough effect, not every such curve was filed as active;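 note: carbachol stimulus at about its EC50 of 1 µM final; % is set by controls: 0 for no effect and ±100 for the full control effect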). The conditions noted are these: Jurkat NFAT-bla M1, carbachol, beta-lactamase ratio, 5 h; at 7.69 µM (top of the series) unless noted. The method in brief: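 Jurkat cells with NFAT-driven β-lactamase reporter and co-expressed M1 receptor, stimulated with carbachol (final 1 uM, ~EC50), compound titration, 5 h at 37 °C. CCF4 loaded 1 h at RT; 460/530 nm ratio gave %activity and AC50.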

A short description of test [3]: Stat Signaling Pathway (AID 446; active = well fitted curve in either direction with a large enough effect, not every such curve was filed as active;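 note: ME-180 cervical cancer cells given 40 pM IL-6 alongside compound; SIE-controlled beta-lactamase reporter measured as 460/530 nm FRET emission ratio; % is set by controls: 0 for no effect and ±100 for the full control effect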). As to conditions: ME-180 SIE beta-lactamase reporter, IL-6 stimulated, 5 h; at 7.69 µM (top of the series) unless noted. The method in brief:
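Emission at 460 and 530 nm (excitation 405 nm) reports SIE-controlled beta-lactamase in ME-180 cells. Cells received compound with 40 pM IL-6 for 5 hrs at 37 C; data scaled between 300 pM IL-6 and 125 nM JAK-inhibitor controls.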

Test [4] addresses Glucocorticoid receptor (Homo sapiens) (UniProt P04150). The test can be described thus: GR-GFP Redistribution (AID 450;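 active = compounds whose dose series gives a full or clear partial fitted curve of increased nuclear translocation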; note: potency is the fitted concentration of half-maximal effect). As to conditions: U2OS GR-GFP nuclear translocation, laser cytometry, 2 h.
Test [5] shares this target. The test can be described thus: GR-EFC Redistribution (AID 451; calls by dose curve; note: potency is the fitted concentration of half-maximal effect). The conditions noted are these: CHO-K1 GR-EFC translocation, beta-gal luminescence, 2 h. The method in brief: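 CHO-K1 cells expressing nuclear EA and GR-ED fragments of b-gal; compounds titrated up to 46 uM final, 2 h at 37 C. GR nuclear translocation read as complemented b-gal luminescence after 1 h RT detection.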

In test [6] the target is Mitogen-activated protein kinase 10 (Mus musculus) (UniProt Q61831). Kind of test: JNK3 AlphaScreen Assay (AID 530; active = well fitted curve in either direction with a large enough effect, not every such curve was filed as active;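 note: kinase came from lysate of stimulated human HepG2 cells; signal reports phosphorylation of biotinylated GST-cJun 1-79 at Ser73 with 10 µM ATP; % is set by controls: 0 for no effect and ±100 for the full control effect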). The conditions noted are these: JNK3 lysate, c-Jun phosphorylation; series mostly up to 57.1 µM. The method in brief: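 HepG2 lysate (IL-1b/TNFa pre-activated) + biotin-GST-cJun 1-79 + anti-pSer73 cJun; cpd titration, 15 min RT; ATP 10 uM start; Tris pH 7.6, MgCl2, DTT, vanadate; beads in EDTA buffer; AlphaScreen.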

A short description of test [7]: qHTS Assay for Lipid Storage Modulators (AID 1519; calls by dose curve). The conditions noted are these: Drosophila S3 cells, BODIPY lipid droplet/cell ratio, laser cytometry, cells loaded with oleic acid; for activity change, negative = inhibition: at 57.5 µM (top of the series). The method in brief:
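Cells seeded at 5,000 per well were treated with compounds over a concentration series and loaded with oleic acid (400 uM, as added). Lipid droplet fluorescence (488 nm excitation, 500-530 nm channel) was read by laser-scanning cytometry and normalized to 20 uM Triacsin C.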

In test [8] the target is Dual specificity protein kinase CLK4 (Homo sapiens) (UniProt Q9HAZ1). Kind of test: qHTS Assay for Inhibitors of CDC-like Kinase 4 (Kinase-Glo Assay) (AID 1770). Note: nearly all actives have a fitted effect of over 65% in size. Note: potency is the fitted concentration of half-maximal effect. As to conditions: recombinant Clk4, Kinase-Glo ATP depletion luminescence; series mostly up to 66.7 µM. The method in brief: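 Inhibition was judged from remaining ATP, measured by Ultra-Glo luciferase bioluminescence after Clk4 (25 nM) had acted on RS peptide at 1 uM ATP for 4.5 hours, room temperature.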
Sequence of Dual specificity protein kinase CLK4 (Homo sapiens) (Q9HAZ1 whole entry, looked up): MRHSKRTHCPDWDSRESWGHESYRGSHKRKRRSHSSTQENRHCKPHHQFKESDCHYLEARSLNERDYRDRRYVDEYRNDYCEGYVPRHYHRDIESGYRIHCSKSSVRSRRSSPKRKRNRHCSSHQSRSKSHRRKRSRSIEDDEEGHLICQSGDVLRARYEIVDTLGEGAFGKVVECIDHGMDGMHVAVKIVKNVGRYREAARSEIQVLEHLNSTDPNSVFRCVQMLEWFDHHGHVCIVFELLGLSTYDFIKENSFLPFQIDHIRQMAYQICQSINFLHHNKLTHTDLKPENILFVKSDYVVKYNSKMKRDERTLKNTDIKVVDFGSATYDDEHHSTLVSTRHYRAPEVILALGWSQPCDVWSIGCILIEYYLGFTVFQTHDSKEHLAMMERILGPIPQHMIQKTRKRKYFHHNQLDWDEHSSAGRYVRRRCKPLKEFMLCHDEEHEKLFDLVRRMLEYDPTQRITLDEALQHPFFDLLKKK

The target is the same in test [9]. The test can be described thus: qHTS Assay for Inhibitors of CDC-like Kinase 4 (ADP-Glo Assay) (AID 1771). Note: nearly all actives have a fitted effect of over 70% in size. Note: potency is the fitted concentration of half-maximal effect. The conditions noted are these: recombinant CLK4, ADP-Glo luminescence; series mostly up to 80 µM. The method in brief: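 25 nM Clk4, 100 uM RS peptide, 1 uM ATP (final); 2 mM MgCl2, 0.5 mM EGTA, 2.5 mM DTT, 0.01% Triton X-100; 1 hr RT. ADP-Glo readout: ATP depletion 45 min, conversion/luciferase 30 min, luminescence.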

The target is the same in test [10]. The test can be described thus: qHTS Assay for Inhibitors of CDC-like Kinase 4 (ADP-FP Assay) (AID 1795). Note: nearly all actives have a fitted effect of over 60% in size. Note: potency is the fitted concentration of half-maximal effect. The conditions noted are these: Transcreener ADP fluorescence polarization; series mostly up to 50 µM. The method in brief: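 Inhibition of ADP formation by 6.25 nM Clk4 is measured using 1 uM ATP and 100 uM RS repeat peptide over one hour. Produced ADP displaces a fluorescent tracer from antibody, lowering polarization.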

The target of test [11] is Ubiquitin carboxyl-terminal hydrolase 1 (Homo sapiens) (UniProt O94782). The test can be described thus: Inhibitors of USP1/UAF1: Pilot qHTS (AID 504865).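 Note: rhodamine fluorescence freed from ubiquitin-rhodamine substrate followed over time; top concentration of the series differs between compounds; % is set by controls: 0 for no effect and ±100 for the full control effect; nearly all actives have a fitted effect of over 35% in size.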 The conditions noted are these: purified USP1/UAF1, Ub-rhodamine cleavage fluorescence; series mostly up to 54.9 µM. The method in brief:
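Kinetic fluorescence assay: 1nM USP1/UAF1, 15 min compound preincubation, then 150nM Ub-Rho; 480/540 nm.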

Test [12] has as its target Cytochrome P450 1A2 (Homo sapiens) (UniProt P05177). The test can be described thus: p450-cyp1a2 (AID 410; calls by dose curve; note: potency is the fitted concentration of half-maximal effect). The conditions noted are these: recombinant CYP1A2, luciferin-ME demethylation, luminescence; series mostly up to 57 µM. The method in brief: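 20nM CYP1A2, 100uM Luciferin-ME (=Km), 100mM KPO4; cpd 10 min RT; +NADPH regen, 60 min RT; stop/detect 20 min; luminescence. Normalized to furafylline 57 uM = full inhibition.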

Test [13] has as its target Cytochrome P450 3A4 (Homo sapiens) (UniProt P08684). Kind of test: qHTS Assay for Activators of Cytochrome P450 3A4 (AID 885). Note: nearly all actives have a fitted effect of over 65% in size. The conditions noted are these: recombinant CYP3A4, Luciferin-PPXE luminescence, 60 min; series mostly up to 57.1 µM. The method in brief:
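Activators are scored by enhanced luminescence from CYP3A4 conversion of luciferin-PPXE (25uM, equal to KM) to luciferin, after 60 min at RT with an NADPH-regenerating system.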

Test [14] addresses 3',5'-cyclic-AMP phosphodiesterase 4B (Homo sapiens) (UniProt Q07343). The test can be described thus: qHTS Assay for Inhibitors of PDE-IV (AID 607; active = well fitted activation curve with a large enough effect in the main read-out, with a control signal flat, not every such curve was filed as active; note: % of control where 0% means no effect). As to conditions: HEK293 ACTOne CNG channel cells, membrane potential fluorescence; series mostly up to 22.9 µM. The method in brief:
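The readout is membrane depolarisation from a cAMP-sensing CNG channel, detected with a potential dye at ex 535/em 590. Cells were HEK293-derived (endogenous PDE-IV) at 1000 cells/well, titrated up to 22.9 uM final.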

Test [15] in a line: qHTS Assay for Identification of Small Molecule Agonists for Hypoxia Response Element Signaling Pathway (AID 914; active = well fitted activation curve with a large enough effect in the signal ratio, with a control signal flat, not every such curve was filed as active; the % refers to the signal ratio; note: potency is the fitted concentration of half-maximal effect; for activation: % of control where 0% means no effect). As to conditions: ME-180 HRE-bla reporter, beta-lactamase ratio, CoCl2, 17 h; activation: stronger effect = higher value. The method in brief: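 Read-out: CCF4 FRET ratio of 460nm to 530nm emission (excitation 405nm) after 2.5 hours at room temperature, taken from HRE-bla ME-180 cells that had been exposed to compound and EC50 CoCl2 for 17 hours.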

Test [16] in a line: AP1 Signaling Pathway (AID 357; active = well fitted curve in either direction with a large enough effect, not every such curve was filed as active;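 note: ME-180 reporter cells stimulated with EGF at its EC50 level; % is set by controls: 0 for no effect and ±100 for the full control effect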). As to conditions: ME-180 (cervical carcinoma) AP-1-bla reporter, EGF-induced, beta-lactamase ratio, 5 h; at 7.69 µM (top of the series) unless noted. The method in brief: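 AP-1-bla ME-180 cells, Opti-MEM + 0.5% dialyzed FBS, plated overnight 37 °C. Cpd titration + EC50 EGF, 5 h 37 °C. CCF4 2.5 h RT; ex 405, em 460/530 ratio → %activity, AC50.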
[17] abbreviates: measured here: cell count channel max response.
Setting [18] is: measured here: lipid channel max response.

Sequence of Lysosomal acid glucosylceramidase (Homo sapiens) (P04062 whole entry, looked up): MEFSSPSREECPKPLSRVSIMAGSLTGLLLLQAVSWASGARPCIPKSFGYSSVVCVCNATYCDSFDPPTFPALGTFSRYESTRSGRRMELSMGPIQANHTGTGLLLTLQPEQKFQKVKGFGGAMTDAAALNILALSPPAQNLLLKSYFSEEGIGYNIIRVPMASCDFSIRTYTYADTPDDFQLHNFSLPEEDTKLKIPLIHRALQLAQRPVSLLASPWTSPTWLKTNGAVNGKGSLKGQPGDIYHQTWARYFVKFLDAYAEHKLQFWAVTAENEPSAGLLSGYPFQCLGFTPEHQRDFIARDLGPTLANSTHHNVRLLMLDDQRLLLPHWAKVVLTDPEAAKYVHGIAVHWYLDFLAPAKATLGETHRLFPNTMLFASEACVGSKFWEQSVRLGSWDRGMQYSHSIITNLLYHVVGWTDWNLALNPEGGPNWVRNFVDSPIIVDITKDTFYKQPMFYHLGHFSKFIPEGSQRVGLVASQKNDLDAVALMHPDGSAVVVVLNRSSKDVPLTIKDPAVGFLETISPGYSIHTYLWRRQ
Sequence of Glucocorticoid receptor (Homo sapiens) (P04150 whole entry, looked up, the tested form may be a part): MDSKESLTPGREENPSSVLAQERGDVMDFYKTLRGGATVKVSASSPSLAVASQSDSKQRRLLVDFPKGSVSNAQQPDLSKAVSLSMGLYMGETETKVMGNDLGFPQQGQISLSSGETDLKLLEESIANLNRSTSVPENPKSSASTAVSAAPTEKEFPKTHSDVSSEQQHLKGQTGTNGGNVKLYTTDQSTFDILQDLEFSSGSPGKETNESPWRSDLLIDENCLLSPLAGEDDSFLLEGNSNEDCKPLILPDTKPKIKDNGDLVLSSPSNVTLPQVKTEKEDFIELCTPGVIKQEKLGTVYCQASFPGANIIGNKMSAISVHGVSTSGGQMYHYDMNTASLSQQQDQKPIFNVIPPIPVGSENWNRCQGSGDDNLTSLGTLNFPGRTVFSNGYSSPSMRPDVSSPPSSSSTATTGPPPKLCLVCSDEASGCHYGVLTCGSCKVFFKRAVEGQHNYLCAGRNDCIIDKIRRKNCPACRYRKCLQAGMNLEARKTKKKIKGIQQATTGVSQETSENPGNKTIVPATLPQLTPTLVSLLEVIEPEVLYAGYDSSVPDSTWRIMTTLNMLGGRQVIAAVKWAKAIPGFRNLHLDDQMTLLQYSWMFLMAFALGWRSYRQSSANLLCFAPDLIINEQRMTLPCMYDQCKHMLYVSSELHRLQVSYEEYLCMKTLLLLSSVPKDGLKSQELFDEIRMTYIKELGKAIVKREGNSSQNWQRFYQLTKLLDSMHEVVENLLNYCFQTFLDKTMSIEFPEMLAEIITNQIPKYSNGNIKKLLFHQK
Sequence of Ubiquitin carboxyl-terminal hydrolase 1 (Homo sapiens) (O94782 whole entry, looked up): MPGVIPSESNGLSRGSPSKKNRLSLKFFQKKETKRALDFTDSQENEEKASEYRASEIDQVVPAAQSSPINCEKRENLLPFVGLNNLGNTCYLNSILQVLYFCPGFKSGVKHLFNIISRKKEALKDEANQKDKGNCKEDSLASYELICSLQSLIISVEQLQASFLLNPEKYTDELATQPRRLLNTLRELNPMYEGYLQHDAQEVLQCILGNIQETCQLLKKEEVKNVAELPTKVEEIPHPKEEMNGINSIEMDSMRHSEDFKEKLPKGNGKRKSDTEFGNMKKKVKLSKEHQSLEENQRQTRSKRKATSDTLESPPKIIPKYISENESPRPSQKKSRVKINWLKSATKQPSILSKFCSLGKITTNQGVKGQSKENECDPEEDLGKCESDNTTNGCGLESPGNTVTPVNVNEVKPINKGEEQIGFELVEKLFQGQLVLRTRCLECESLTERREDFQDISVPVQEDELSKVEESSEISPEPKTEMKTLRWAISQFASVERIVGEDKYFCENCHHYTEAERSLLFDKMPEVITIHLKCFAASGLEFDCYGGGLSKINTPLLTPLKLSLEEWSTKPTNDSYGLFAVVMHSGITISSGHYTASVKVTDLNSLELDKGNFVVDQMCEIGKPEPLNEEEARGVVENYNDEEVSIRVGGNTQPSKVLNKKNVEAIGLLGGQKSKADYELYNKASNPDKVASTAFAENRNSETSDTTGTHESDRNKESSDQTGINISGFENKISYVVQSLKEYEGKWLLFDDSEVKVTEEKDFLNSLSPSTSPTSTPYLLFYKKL
Sequence of 3',5'-cyclic-AMP phosphodiesterase 4B (Homo sapiens) (Q07343 whole entry, looked up): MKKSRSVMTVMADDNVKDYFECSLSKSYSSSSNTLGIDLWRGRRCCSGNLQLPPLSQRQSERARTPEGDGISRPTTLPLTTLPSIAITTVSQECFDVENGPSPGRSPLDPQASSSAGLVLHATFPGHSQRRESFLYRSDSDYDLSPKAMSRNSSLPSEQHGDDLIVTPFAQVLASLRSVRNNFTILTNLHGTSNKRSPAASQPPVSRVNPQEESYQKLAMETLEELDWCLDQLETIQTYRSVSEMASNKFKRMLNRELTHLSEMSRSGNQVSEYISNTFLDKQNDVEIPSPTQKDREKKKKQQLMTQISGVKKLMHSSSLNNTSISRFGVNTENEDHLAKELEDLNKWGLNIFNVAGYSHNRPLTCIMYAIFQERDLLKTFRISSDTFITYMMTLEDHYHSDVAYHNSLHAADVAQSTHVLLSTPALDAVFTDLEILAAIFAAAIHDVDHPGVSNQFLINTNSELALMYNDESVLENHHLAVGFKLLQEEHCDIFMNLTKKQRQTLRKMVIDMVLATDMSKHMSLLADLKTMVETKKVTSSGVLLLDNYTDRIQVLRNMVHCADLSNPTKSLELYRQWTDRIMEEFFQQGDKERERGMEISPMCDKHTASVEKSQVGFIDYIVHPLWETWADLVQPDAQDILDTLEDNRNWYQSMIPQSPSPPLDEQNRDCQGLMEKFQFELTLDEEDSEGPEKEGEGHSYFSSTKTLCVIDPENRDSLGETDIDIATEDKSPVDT
Sequence of Cytochrome P450 3A4 (Homo sapiens) (P08684 whole entry, looked up): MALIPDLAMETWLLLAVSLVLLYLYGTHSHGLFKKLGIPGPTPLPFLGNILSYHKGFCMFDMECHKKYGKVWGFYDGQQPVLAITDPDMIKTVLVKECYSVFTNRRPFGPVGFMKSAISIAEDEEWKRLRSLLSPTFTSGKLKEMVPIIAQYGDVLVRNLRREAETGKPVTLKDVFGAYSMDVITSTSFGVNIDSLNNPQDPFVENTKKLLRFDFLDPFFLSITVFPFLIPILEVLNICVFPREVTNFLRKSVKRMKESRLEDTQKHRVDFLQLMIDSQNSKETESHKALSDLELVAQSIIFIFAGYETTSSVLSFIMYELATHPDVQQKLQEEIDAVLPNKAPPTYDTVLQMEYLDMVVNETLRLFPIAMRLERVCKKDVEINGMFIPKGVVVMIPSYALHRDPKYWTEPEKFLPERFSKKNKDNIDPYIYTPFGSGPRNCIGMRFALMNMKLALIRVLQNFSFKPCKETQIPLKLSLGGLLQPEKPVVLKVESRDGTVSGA
Sequence of Cytochrome P450 1A2 (Homo sapiens) (P05177 whole entry, looked up): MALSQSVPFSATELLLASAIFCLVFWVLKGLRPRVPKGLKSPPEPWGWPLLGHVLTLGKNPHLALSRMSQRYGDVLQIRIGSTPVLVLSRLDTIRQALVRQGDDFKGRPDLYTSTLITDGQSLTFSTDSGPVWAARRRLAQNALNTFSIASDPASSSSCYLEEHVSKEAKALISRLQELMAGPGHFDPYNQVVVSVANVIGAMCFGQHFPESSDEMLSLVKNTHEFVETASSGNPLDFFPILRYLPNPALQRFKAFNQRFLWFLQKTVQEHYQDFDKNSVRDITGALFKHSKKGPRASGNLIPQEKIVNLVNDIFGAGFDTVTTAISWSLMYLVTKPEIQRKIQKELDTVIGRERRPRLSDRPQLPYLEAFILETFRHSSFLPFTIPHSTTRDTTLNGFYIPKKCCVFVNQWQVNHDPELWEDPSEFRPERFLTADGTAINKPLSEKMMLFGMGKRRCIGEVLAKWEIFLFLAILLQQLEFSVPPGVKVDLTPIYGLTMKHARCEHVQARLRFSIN

Consider `O=c1c(-c2ccccc2)nc2cnc(Oc3cccc(Cl)c3)nc2n1C[C@H]1CCCO1`, for which the Potency is > 11.4 µM (inactive) in test [1], > 9.22 µM (inactive) in test [4] and > 46 µM (inactive) in test [5]. Moreover, the figures for the activity change, negative = inhibition in [2] and in test [7] were -8.22% (inactive) and -16.5% (inactive), respectively. In addition, in test [3], the activity, negative = inhibition was -8.43% (inactive). In addition, the Potency entry in test [6], in [8], in test [9], in test [10] and in test [11] was “inactive” in each case. The max response in test [7] (setting [17]) was 18.2%; in test [7] (setting [18]), -2.39%.
Turning to `CN1CCN(c2ncnc3ccc(-c4cccc(NS(C)(=O)=O)c4)cc23)CC1`, the Potency in [1] was > 11.4 µM (inactive); in test [12] it was 25.1 µM (active); in [4], > 46 µM (inactive); in [5], > 46 µM (inactive); in test [8], 6.31 µM (active); in test [9] it was 7.94 µM (active). Further, the Potency in [10] is 10 µM (active). Also, in test [3], the activity, negative = inhibition was -16.1% (inactive). Further, the Potency result in [6], in [13] and in [11] was “inactive” each time. Besides, in [7], the activity change, negative = inhibition is -4.99% (inactive). For the same molecule, the max response was -11.5% in [7] (setting [17]) and -16% in test [7] (setting [18]).
With `N#CCCn1c(=O)c(-c2ccc(F)cc2)nc2cnc(OCc3ccccc3)nc21`, the Potency was > 11.4 µM (inactive) in [1], 1.58 µM (active) in test [12], > 9.22 µM (inactive) in test [4] and > 46 µM (inactive) in [5]. Also, the activity change, negative = inhibition in test [2] was -4.49% (inactive); in test [7], -1.54% (inactive). In addition, the activity, negative = inhibition in [3] is -20.1% (inactive). Besides, the Potency result in test [6], in test [14], in [13], in [8], in test [9] and in test [10] was “inactive” throughout. In test [11], the Potency entry was “inactive”. Moreover, the max response was 0.762% in test [7] (setting [17]) and -3.12% in test [7] (setting [18]).
For the molecule `Clc1ccccc1-c1cncnc1NCCN1CCOCC1`, the Potency in test [1] was > 11.4 µM (inactive); in [4], > 46 µM (inactive); in test [5], > 46 µM (inactive); in test [15], 3.16 µM (active). In addition, in test [3], the activity, negative = inhibition is 7.26% (inactive). The Potency entry in test [6], in [14], in test [8], in test [9], in [10] and in test [11] was “inactive” throughout. The activity change, negative = inhibition in test [7] was 1.35% (inactive). Besides, the max response in [7] (setting [17]) worked out at 18.6%; in test [7] (setting [18]) it was 20.3%.
Turning to `COc1cccc(-c2ccc3ncnc(NCCNC(C)=O)c3c2)c1`, the Potency in test [1] is > 11.4 µM (inactive); in test [4], > 46 µM (inactive); in [5] it was > 46 µM (inactive); in test [8] it was 0.355 µM (active); in test [9], 0.447 µM (active); in test [10], 0.282 µM (active). For the same molecule, the activity change, negative = inhibition in [16] was -19.2% (inactive); in [2] it was 21% (inactive); in test [7], -2.84% (inactive). Further, the activity, negative = inhibition in [3] was 11% (inactive). The Potency entry in [6], in [14], in test [13] and in [11] was “inactive” in each case. Besides, the activation in test [15] is 5.52% (inactive). Further, the max response in [7] (setting [17]) is -13.2%; in [7] (setting [18]), -16.4%.
With `COc1cccc(Cn2c(=O)c(C)nc3cnc(N(C)C)nc32)c1`, the Potency is > 11.4 µM (inactive) in test [1], > 9.22 µM (inactive) in test [4] and > 46 µM (inactive) in test [5]. For the same molecule, the activity change, negative = inhibition in [16] is -23% (inactive); in test [2], 1.59% (inactive); in test [7], -5.5% (inactive). Besides, the activity, negative = inhibition in [3] is -11.2% (inactive). Also, the Potency result in test [14], in [8], in test [9], in test [10] and in test [11] was “inactive” in each case. Moreover, the max response in test [7] (setting [17]) is 19.8%; in [7] (setting [18]), 12.4%.
